# Laboratory results taken from PubChem BioAssay (NCATS).
# Records with an inconclusive call do not appear. Values without a mark were called inactive. Activity calls are given as the source filed them. The call rests on the fitted dose curve; in most records, active means well fitted cell-killing curve with a large enough effect; inconclusive means small, poorly fitted or top-dose-only effect; inactive means flat fitted curve, though single readings scatter.
# Assay: Quantitative highthroughput screen to assess conditional lethalithy of P12 Ichikawa cells grown in Human Plasma-Like Medium with dialyzed fetal bovine serum (HPLM+ds) (AID 1963879); further: nearly all actives have a fitted effect of over 35% in size
# Conditions: ATP luminescence, 48 h; Potency: viability; series mostly up to 45.8 µM; viability: at the top concentration
# Excerpt: Assay Provider: Jason Cantor Ph.D.
# Department of Biochemistry
# University of Wisconsin-Madison, Madison, WI, USA
# Chemical screening studies have identified drug sensitivities across hundreds of cancer cell lines but most putative therapeutics fail to translate. Discovery and development of drug candidates in models that more accurately reflect nutrient levels in human blood is a major challenge. Here we performed high-throughput screens in conventional versus Human Plasma-Like Medium (HPLM) to identify compounds that were "missed" when screening using the artificial culture condition. Sets of conditional anticancer compounds spanned phases of clinical development and included non-oncology drugs were assessed. […] We also traced conditional phenotypes for several chemotherapeutics to availability of HPLM-specific metabolites and confirmed others for compounds whose reported targets are encoded by nonessential genes. Our findings establish generalizable strategies for exploiting conditional lethality in HPLM to reveal therapeutic candidates and mechanisms of action in cancer cells.
# Described herein are the results of each viability screens against three cell lines: NOMO1 (an acute myeloid leukemia cell line); P12-Ichikawa (a T-cell acute lymphoblastic leukemia); and SEM (a B-cell ALL). Each assay was screened using 3 different cell culture media: homemade human plasma-Like medium with 10% dialyzed fetal bovine serum (HPLM+ds); RPMI1640 with 10% untreated FBS and 5mM glucose (RPMI+s); and RPMI1640 with 10% dialyzed fetal bovine serum and 5 mM glucose (RPMI+ds).
# PROTOCOL TABLE (as described by Inglese J, Shamu CE and Guy RK. 2007)
# SEQUENCE No. (e.g., 1, 2, 3, etc.); […] (e.g., Cells, Incubation, Reagent, etc.); VALUE and DESCRIPTION.
# 1; Cells; 5 uL; white, solid bottom 1536-well Greiner assay plate.
# 2; Compounds; 23 nL; Kalypsis pin tool (Wako USA) equipped with a 1536-well pin head to transfer to the assay plates.
# 3; Incubation; 48 hours; 37C incubation.
# 4; Reagent; 3 uL; CellTiter Glo (Promega).
# 5; Incubation; 5 min, room temperature
# 6; Detection; Luminescence, Viewlux PerkinElmer.
# NOTES (numbers refer to Sequence numbers above)
# 1. Briefly, 5 ul of cell reagent was dispensed using a Multidrop Combi Dispenser. The NOMO1 and SEM cells were plated at 500 cells/well and the P12-Ichikawa line at 1000 cells/well.
# 2. After seeding the cells, 23 nL of MIPE 4.1 library compounds (in DMSO) were added to each plate using a Kalypsys 1536 Pintool dispenser. Bortezomib at final concentration of […] and DMSO were added to each plate as positive and negative controls respectively. For each screen, MIPE 4.1 compounds were added over an eleven-point concentration range […] in 3-fold dilutions.
# 3. Each plate was covered with a stainless steel gasketed lid to prevent evaporation and incubated for 48 hour at 37C, 95% relative humidity, and 5% CO2.
# 4-5. Three microliter CellTilter-GloTM luminescent substrate mix (Promega) reagent was added to the assay plate and incubated at room temperature for 5 min.
# 6. The luminescence signal was measured using a ViewLux (PerkinElmer) multiplate reader with a 2 second exposure time per plate. Data for each compound were normalized as percent viability such that measurements for DMSO and the empty well controls in each plate were defined as 100% and 0%, respectively.
# Potency means the concentration at half of the fitted maximal effect.
Compound,viability,Potency
CN1CCC(COc2cnc(-c3cccc(Cn4nc(-c5cccc(C#N)c5)ccc4=O)c3)nc2)CC1,91.1%,–
O=C(Nc1nc2ccccc2n1CCN1CCOCC1)c1cccc([N+](=O)[O-])c1,95.6%,–
CC(C)(C)COc1ccc(-n2cc(C(=O)O)cn2)cc1C#N,97.3%,–
N#Cc1c(C2CCNCC2)cc(-c2c(O)cccc2OCC2CC2)nc1N,93.2%,–
O=C(O)C1=CO[C@@H](O[C@@H]2O[C@H](CO)[C@H](O)[C@H](O)[C@H]2O)[C@@H]2C(CO)=CC[C@H]12,104%,–
CS(=O)(=O)N1CCc2c(-c3cnc(N)nc3)nc(N3CCOCC3)nc21,87.9%,–
CC=C1C2C=C(C)CC1(N)c1ccc(=O)[nH]c1C2 (stereo not given),83.9%,–
COc1cc(Nc2ncc(F)c(Nc3ccc4c(n3)N(COP(=O)(O)O)C(=O)C(C)(C)O4)n2)cc(OC)c1OC,94.9%,–
OC(CN1CCC(Cc2ccc(F)cc2)CC1)c1ccc(Cl)cc1 (stereo not given),101%,–
COc1cc2ncnc(Nc3cccc(Br)c3)c2cc1OC,102%,–
Cc1ccc(NC(=O)c2cccc(N(C)C)c2)cc1NC(=O)c1ccc(O)cc1,96.1%,–
Cc1cc(C(=O)NOCCO)c(Nc2ccc(I)cc2F)n(C)c1=O,73.4%,–
O=C(Cc1ccc(-c2ccc(OCCN3CCOCC3)cc2)cn1)NCc1ccccc1,–,33.2 nM (active)
COc1ccc2c(c1)c(C1=C(c3c[nH]c4ccccc34)C(=O)NC1=O)cn2CCCN(C)C,81%,–
COC[C@H](NC(=O)c1cnc(C)s1)C(=O)N[C@@H](COC)C(=O)N[C@@H](Cc1ccccc1)C(=O)[C@@]1(C)CO1,–,235 nM (active)
Cn1cc(-c2[nH]c3cc(NC(=O)[C@H](N)C4CCCCC4)cc4c3c2C=NNC4=O)cn1,–,16600 nM (active)
c1ccc2c(Oc3nc(Nc4ccc(N5CCOCC5)cc4)c4ncn(C5CCCCC5)c4n3)cccc2c1,101%,–
CC(C)N(C[C@H]1O[C@@H](n2cnc3c(N)ncnc32)[C@H](O)[C@@H]1O)C1CC(CCc2nc3ccc(C(C)(C)C)cc3[nH]2)C1 (stereo not given in full),–,1050 nM (active)
Cc1nc2n(c(=O)c1CCN1CCC(c3noc4cc(F)ccc34)CC1)CCCC2,98.4%,–
CC(NCc1ccc2c(c1)nc(NC(=O)c1ccc(-c3cn[nH]c3)s1)n2CC(C)(C)O)C(C)(C)C (stereo not given),–,2350 nM (active)

Compound,viability,Potency
c1cc(-c2sc(-c3ccncc3)c(-c3ccncc3)c2-c2ccncc2)ccn1,89.9%,–
Cn1cc(CNCC2CCN(c3ncc(C(=O)NO)cn3)CC2)c2ccccc21,–,264 nM (active)
CN(C)CCOc1cc(-c2cn[nH]c2)ccc1NC(=O)C1COc2ccccc2O1 (stereo not given),89.8%,–
O=C(C1CC1)N1CC[C@@H](Cn2c(-c3ccc(-c4ccc5occc5c4)cc3)nc3cnccc32)C1,94.7%,–
Nc1cccc2c1CN(C1CCC(=O)NC1=O)C2=O (stereo not given),97.5% [at 92.2 µM],–
COc1cccc2c1C(=O)c1c(O)c3c(c(O)c1C2=O)C[C@@](O)(C(C)=O)C[C@H]3O[C@H]1C[C@H](N)[C@H](O)[C@H](C)O1,–,264 nM (active)
Cc1ccc(-n2[nH]c(C)c(N=Nc3cccc(-c4cccc(C(=O)O)c4)c3O)c2=O)cc1C,–,16600 nM (active)
CN(C)c1ccccc1CN1CCCN(Cc2ccccc2N(C)C)C1c1ccncc1,93.1%,–
CCCCNc1cc(C(=O)O)cc(S(N)(=O)=O)c1Oc1ccccc1,105%,–
O=C1NC(=O)C(=Cc2ccc3nccc(-c4ccncc4)c3c2)S1,–,7430 nM (active)
CC(C)(C)NC(=O)Nc1cccc(Nc2ncc(F)c(NC(C)(C)CO)n2)c1,–,8330 nM (active)
COc1ccc(Cc2ccc(NC(N)=O)cc2)cc1-c1cccc(Cl)c1,97.1%,–
CCN[C@H]1C[C@H](C)S(=O)(=O)c2sc(S(N)(=O)=O)cc21,101%,–
CCN1CCN(C(=O)N[C@H](C(=O)N[C@@H]2C(=O)N3C(C(=O)O)=C(CSc4nnnn4C)CS[C@@H]23)c2ccc(O)cc2)C(=O)C1=O,103% [at 15.3 µM],–
C[C@@H]1CN(Cc2ccc(F)cc2)[C@@H](C)CN1C(=O)c1cc2c(C(=O)C(=O)N(C)C)cn(C)c2cc1Cl,92.2%,–
CCC(C=C[C@@H]1OC(=O)C=C[C@H]1C)=C[C@H](C)CC=CC(C)=C[C@@H](C)C(=O)[C@@H](C)[C@H](O)[C@@H](C)CC(C)=CC(=O)O,–,110 nM (active)
CC(C)C[C@H](NC(=O)[C@H](Cc1ccccc1)NC(=O)c1cnccn1)B(O)O,–,37.2 nM (active)
Oc1ccc(C2CNCCc3c2cc(O)c(O)c3Cl)cc1 (stereo not given),106%,–
CN(C)CCN1C(=O)c2cccc3cc(N)cc(c23)C1=O,–,18700 nM (active)
O=S(=O)(NCCNCC=Cc1ccc(Br)cc1)c1cccc2cnccc12,98.2%,–
